PAD4 FP inh: inhibitors of human PAD4. Q9UM07. recombinant PAD4, RCA probe fluorescence polarization. hit rate 0.41% among 330,000. AID 485272. inhibition, % at 6.36 µM;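 active = percent inhibition above a cutoff equal to the mean of all tested compounds plus 3 SD, cut at about 15% in these data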;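 also: 0% = PAD4 with RCA probe and DMSO and 100% = probe without PAD4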
LYPLA2 counter: blocks human lysophospholipase 2, a PME1 counter-screen; O95372; recombinant LYPLA2, FP-Rh probe fluorescence polarization; inhibition, % at 5.9 µM; hit rate 0.38% among 320,000; AID 2177;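 active = inhibition above the screen-wide mean plus 3 SD, limit set per campaign, cut at about 26% in these data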;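 also: 0% = LYPLA2 with DMSO and 100% = wells lacking LYPLA2 enzyme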
Target sequence (O95372 whole entry, looked up): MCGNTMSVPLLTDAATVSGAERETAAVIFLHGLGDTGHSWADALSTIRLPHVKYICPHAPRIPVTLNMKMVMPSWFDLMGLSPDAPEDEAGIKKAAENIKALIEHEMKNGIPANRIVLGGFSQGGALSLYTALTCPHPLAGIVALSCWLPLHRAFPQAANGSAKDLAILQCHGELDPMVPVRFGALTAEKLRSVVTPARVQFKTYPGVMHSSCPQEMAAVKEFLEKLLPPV
Fam108B counter: Fam108B inhibition, counter-screen for RBBP9 inhibitors. recombinant Fam108B, FP-Rh probe fluorescence polarization. inhibition, % at 9.51 µM. hit rate 0.33% among 300,000. AID 1947;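 active = inhibition above the screen mean inhibition plus 3 SD, computed separately per campaign, cut at about 18% in these data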;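 also: inhibitors lower polarization as less probe binds the enzyme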
PME-1 inh: blocks human protein phosphatase methylesterase 1 | inhibition, % at 5.9 µM | Q9Y570 | hit rate 0.53% among 320,000 | recombinant PME-1, FP-Rh probe fluorescence polarization | AID 2130;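 active = inhibition above the campaign mean of all compounds plus 3 SD, cut at about 26% in these data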;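 also: competitive labeling of PME-1 active site by serine hydrolase directed probe; 0% = PME-1 with DMSO and 100% = wells lacking PME-1 enzyme; inhibitors block probe labeling so polarization falls and inhibition rises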
LYPLA1 counter: blocks human lysophospholipase 1, a PME1 counter-screen; O75608; recombinant LYPLA1, FP-Rh probe fluorescence polarization; inhibition, % at 5.9 µM; hit rate 0.16% among 320,000; AID 2174;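 active = inhibition above the mean of all tested compounds plus 3 SD, set per campaign, cut at about 14% in these data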;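 also: inhibitors block serine hydrolase probe labeling of LYPLA1 so polarization falls; 0% = enzyme with DMSO and 100% = wells lacking LYPLA1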
Target sequence (O75608 whole entry, looked up): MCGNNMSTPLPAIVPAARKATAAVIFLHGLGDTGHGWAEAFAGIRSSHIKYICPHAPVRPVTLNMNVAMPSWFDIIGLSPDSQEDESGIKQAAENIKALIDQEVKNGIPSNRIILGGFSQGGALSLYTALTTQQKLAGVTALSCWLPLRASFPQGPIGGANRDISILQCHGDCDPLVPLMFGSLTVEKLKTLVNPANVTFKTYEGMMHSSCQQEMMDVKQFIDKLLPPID
GSTO1 counter: counter-screen for RBBP9 inhibitors: inhibitors of human GSTO1; inhibition, % at 5.96 µM; recombinant GSTO1, activity-based probe fluorescence polarization; P78417; hit rate 1.1% among 300,000; AID 1974;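 active = inhibition above the campaign mean inhibition plus 3 SD, cut at about 35% in these data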;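 also: 0% = GSTO1-1 with DMSO and 100% = wells lacking GSTO1-1 enzyme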
Target sequence (P78417 whole entry, looked up): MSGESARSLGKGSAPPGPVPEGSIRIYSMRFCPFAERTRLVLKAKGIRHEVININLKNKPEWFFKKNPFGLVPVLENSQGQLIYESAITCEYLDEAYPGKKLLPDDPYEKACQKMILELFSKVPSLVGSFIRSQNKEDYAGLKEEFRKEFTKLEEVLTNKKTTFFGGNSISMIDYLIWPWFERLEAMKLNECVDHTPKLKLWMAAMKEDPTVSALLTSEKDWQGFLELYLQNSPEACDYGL
LYPLA1 conf: LYPLA1 (human) inhibition, confirmation counter-screen | shares compounds with LYPLA1 counter | recombinant LYPLA1, FP-Rh probe fluorescence polarization | inhibition, % at 5.9 µM | hit rate 69% among 480 | AID 2233;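 active = mean inhibition across replicates above the hit cutoff set in the primary screen, cut at about 15% in these data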;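 also: loss of FP-Rh probe labeling of LYPLA1 seen as lower polarization; 0% = LYPLA1 with DMSO and 100% = wells lacking LYPLA1 enzyme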
Numbers without * were called inactive; . = not tested or not shown. Sampled rows, rich in hits. Any-hit rate of the full collection: about 1.8%.

SMILES | PAD4 FP inh | LYPLA2 counter | Fam108B counter | PME-1 inh | LYPLA1 counter | GSTO1 counter | LYPLA1 conf
COc1ccc(-n2nnnc2SCC(=O)N(C)C2CCS(=O)(=O)C2)cc1 (stereo not drawn) | -5.3 | . | . | . | . | . | .
CCOC(=O)c1sc2cc([N+](=O)[O-])cc(SCC(=O)OC)c2c1N | -7.4 | 4.2 | 7.5 | 8.4 | 15.4* | 35.8* | 28.6*
Cc1ccc(OCc2nnnn2-c2ccccc2)cc1 | 1.4 | 1.3 | -2.2 | 0.3 | 1.2 | 1.1 | .
C[C@@H]1Cc2c(O)c(O)cc(O)c2C(=O)O1 | -2.6 | 7.8 | 0.9 | -2.6 | 1.8 | 27.9 | .
COC(=O)[C@H](C)NC(=O)c1cc2c(cn1)[nH]c1ccccc12 | 1.4 | 7.8 | -4.0 | -7.2 | -1.1 | 3.2 | .
Cc1[nH]c2ccc(C(=O)OC(C)C(=O)N(C)c3ccccc3)cc2c1C (stereo not drawn) | -0.1 | 3.9 | -1.2 | 5.9 | -0.8 | 5.7 | .
CC(C)(C)c1ccc(CSc2nc(N)cc(=O)[nH]2)cc1 | 5.8 | 2.2 | 4.1 | 5.6 | -5.1 | -16.9 | .
COc1ccc(N(C(=O)c2ccco2)C(C(=O)NC2CCCCC2)c2cccs2)cc1OC (stereo not drawn) | -5.2 | 1.1 | 2.3 | 1.3 | 2.5 | -0.4 | .
COc1cc(NC(=O)C2CCC(CNc3c(N4CCCCC4)c(=O)c3=O)CC2)cc(OC)c1 (stereo not drawn) | 4.5 | 6.0 | -0.1 | 1.7 | 24.3* | 6.7 | 30.9*
O=C(NCC(=O)N1CCN(c2cccc(Cl)c2)CC1)c1ccc(Br)o1 | 1.6 | 7.0 | 1.2 | 3.2 | 14.2* | 7.0 | 15.8*
Cc1ccc(-n2ncc(C(=O)Nc3cc(Cl)ccc3C)c2C2CCNCC2)cc1C | 1.0 | -4.7 | -1.0 | -3.0 | -3.1 | 0.1 | .
CNc1ccc(/C=C(\CCC(=O)O)c2nc3ccccc3s2)cc1[N+](=O)[O-] | -6.4 | 11.1 | 12.6 | 25.5 | 16.4* | 25.1 | 21.7*
COC(=O)CCCC(=O)N1CCCC(C(=O)c2ccc(-c3ccccc3)cc2)C1 (stereo not drawn) | 2.4 | 2.8 | 6.9 | -3.0 | 21.2* | 2.1 | 29.2*
Cn1c(=O)c2c(ncn2CCC(=O)N/N=C/c2ccccc2)n(C)c1=O | 5.1 | 1.1 | 4.1 | 5.0 | 2.2 | 9.0 | .
O=c1ccc2ccc(Oc3ccc([N+](=O)[O-])cc3[N+](=O)[O-])cc2o1 | 4.5 | 58.3* | 2.4 | 42.1* | 39.7* | 5.3 | 40.2*
COc1ccc2c(c1)oc(=O)c1cc(OC)ccc12 | -8.2 | -3.2 | -11.8 | -3.9 | 2.5 | -10.4 | .
CCN1CCN(c2ccc(Nc3ccnc4ccccc34)cc2)CC1 | -0.9 | 11.2 | . | 5.7 | 2.0 | . | .
CCN(c1ccccc1)S(=O)(=O)c1ccc(OC)c(NC(=O)CN(C)C)c1 | 0.1 | 4.3 | -0.5 | 1.4 | 14.9* | -2.6 | 7.3
Cc1ccc(NC(=O)COc2ccc(/C=C3/SC(=Nc4ccccc4)N(Cc4cccnc4)C3=O)cc2)cc1 | -2.9 | 0.0 | -11.1 | -0.3 | 68.2* | -0.2 | -0.9
COc1ccc(C(=O)Oc2cccc(Nc3ncnc4ccccc34)c2)cc1OC | -2.2 | 5.8 | -3.8 | -7.5 | 15.7* | -7.3 | 14.7*
O=C(C1CCN(S(=O)(=O)c2cccnc2)CC1)N1CCN(c2ccccc2Cl)CC1 | -1.1 | 7.5 | 1.2 | 8.3 | 3.3 | 6.5 | .
Cc1cc(C)c2c(N)c(C(=O)Nc3nccs3)sc2n1 | -0.7 | 0.1 | 2.2 | 5.7 | 16.7* | -1.9 | 10.5
Cc1ccc(-c2c(C)sc3nc[nH]c(=O)c23)cc1C | 4.1 | 3.0 | -1.6 | -2.9 | -1.1 | 3.1 | .
CC(=O)c1ccc(N2CCN(C(=O)c3cccc(Oc4ccccc4)c3)CC2)cc1 | -2.3 | 67.0* | 0.1 | 4.0 | 47.7* | 7.5 | 61.5*
O=C(O)C1=C[C@@H](c2csc3ccccc23)C[C@@H](OCc2ccc(CO)cc2)O1 | -0.6 | -1.1 | 3.8 | 1.2 | -1.0 | 10.5 | .
SMILES | PAD4 FP inh | LYPLA2 counter | Fam108B counter | PME-1 inh | LYPLA1 counter | GSTO1 counter | LYPLA1 conf
O=C(O)c1ccc(CN(c2ccccc2)S(=O)(=O)c2ccccc2)cc1 | 2.7 | 2.1 | 0.3 | 4.3 | 7.0 | 11.1 | .
CC(C)CNC(=O)c1cccc(NC(=O)c2ccc3c(c2)C(=O)N(C)C3=O)c1 | 0.0 | 14.6 | 0.1 | 2.5 | 25.8* | 6.7 | 26.8*
CCn1c2ccccc2c2nnc(SCc3ccc(C(=O)OC)o3)nc21 | 1.5 | 4.7 | 3.0 | 4.3 | 15.0* | -0.8 | 21.7*
Cc1noc(NS(=O)(=O)c2ccc(NC(=O)c3oc4ccc(Cl)cc4c3C)cc2)c1C | -3.7 | 25.4 | 2.5 | 8.8 | 28.2* | 3.2 | 30.9*
CC(Sc1nc(N)cc(=O)[nH]1)C(=O)Nc1sc2c(c1C#N)CCCC2 (stereo not drawn) | 1.2 | 9.4 | -0.8 | 0.1 | 29.8* | 7.1 | 39.3*
COc1ccc(CCNC(=O)CN(CCc2ccccc2)S(C)(=O)=O)cc1OC | 1.9 | 2.5 | -2.8 | -0.2 | 21.7* | -4.1 | 2.5
COC(=O)c1ccc(N2CCN(C)CC2)c(NC(=O)c2ccc(Br)o2)c1 | 6.0 | 8.1 | 0.2 | 0.3 | 6.6 | -1.8 | .
CC(Oc1ccc(F)cc1)C(=O)N(CCC1=CCCCC1)c1c(N)n(Cc2ccccc2)c(=O)[nH]c1=O (stereo not drawn) | -1.1 | 1.5 | -6.4 | 2.7 | 0.7 | 2.3 | .
COc1ccc([C@H]2CC(=O)C=C(c3ccc(C)c([N+](=O)[O-])c3)C2)cc1 | -4.0 | 14.7 | . | 4.9 | 17.8* | . | 17.5*
COc1cc(/C=N\NC(=O)c2ccc(Cn3cc(Br)c([N+](=O)[O-])n3)o2)cc(OC)c1O | 1.8 | -2.4 | 12.8 | 7.1 | 16.4* | -1.2 | 10.1
CCN(CC)S(=O)(=O)c1cccc(-c2nnc(SCc3nc4ccccc4s3)o2)c1 | -4.6 | -6.7 | -6.4 | -0.2 | 14.5* | 8.9 | 21.3*
O=C(Nc1ccc(Oc2cccnc2)cc1)C1CCN(Cc2cc(Cl)ccc2O)CC1 | -0.7 | 25.3 | -0.9 | -2.8 | 21.3* | -0.1 | 18.0*
N#Cc1c(NC(=O)CSc2nc(N)cc(=O)[nH]2)sc2c1CCCC2 | 3.0 | 13.8 | -0.5 | 1.8 | 45.6* | -19.4 | 46.5*
COc1ccccc1-c1nnc(SCC(=O)NNC(=O)c2ccccc2F)n1C | 2.4 | 6.8 | . | -4.7 | 24.5* | . | 3.9
C=CCSc1nc(N)c(C#N)c(-c2ccccc2)c1C#N | -1.8 | 8.3 | 1.3 | -7.4 | 14.2* | 2.1 | 11.5
O=C(O)C1C2C=CC(C2)C1C(=O)Nc1ccc(C(=O)N2CCCCC2)c(Cl)c1 (stereo not drawn) | -4.4 | -6.7 | 4.4 | 4.3 | -4.3 | 5.3 | .
C=CCOc1cccc(C(=O)N2CCC(CCC(=O)NC3CC3)CC2)c1 | 5.4 | 6.3 | -2.4 | -6.0 | 23.2* | 2.0 | 3.6
O=C(N[C@@H](Cc1ccccc1)C(=O)O)c1ccc(C(F)(F)F)cc1 | -2.3 | 3.0 | -4.5 | 1.1 | 3.9 | 5.7 | .
